Measurements taken from the supplement of paper PMC6555819.

Experiments:
Assay in all cases: PBM binding z-score (relative to random genomic background probes); higher = stronger binding; sequences stand for … in GC…GCGATTGACAGCGTAGAATGAAGG
[1] = test system: PPARg:RXRa DBDmut IVT, anti-RXR (DBD mutation: RXRa K156A/R161A, NR concentration 270 nM, RXRa partner concentration 90 nM)
Procedure, shortened: (§1)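 The probes on custom Agilent 4×180K protein-binding microarrays were double-stranded, with 34-nt variable regions bearing direct-repeat seeds, single-nucleotide variants, half-site ablations and random human genomic background sequences. Incubation lasted 1 h with ligand-free nuclear receptor dimers in PBS pH 7.4, 2% milk, 0.02% Triton X-100, 1 mM DTT, 0.2 mg/mL BSA and 0.4 mg/ml salmon testes DNA. Antibodies against each partner (one per run) detected bound dimers, and fluorescence scans were regression-normalized. Binding z-scores take the random background probes as reference.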

[2] = test system: PPARg:RXRa IVT, anti-PPARg (NR concentration 270 nM, RXRa partner concentration 90 nM)
Procedure, shortened: as §1

[3] = test system: PPARg DBDmut:RXRa IVT, anti-PPARg (DBD mutation: PPARg1 K132A/R137A, NR concentration 270 nM, RXRa partner concentration 90 nM)
Procedure, shortened: as §1

[4] = test system: PPARg DBDmut IVT, anti-PPARg (DBD mutation: PPARg1 K132A/R137A, NR concentration 270 nM)
Procedure, shortened: as §1

[5] = test system: PPARg homodimer (NR concentration 180 nM)
Procedure, shortened: as §1

[6] = test system: PXR:RXRa (NR concentration 270 nM, RXRa partner concentration 90 nM)
Procedure, shortened: as §1

[7] = test system: PXR homodimer (NR concentration 270 nM)
Procedure, shortened: as §1

[8] = test system: RARa:RXR (NR concentration 270 nM, RXRa partner concentration 90 nM)
Procedure, shortened: as §1

[9] = test system: RARa homodimer (NR concentration 270 nM)
Procedure, shortened: as §1

[10] = test system: RARb:RXRa (NR concentration 270 nM, RXRa partner concentration 90 nM)
Procedure, shortened: as §1

[11] = test system: RARb homodimer (NR concentration 270 nM)
Procedure, shortened: as §1

[12] = test system: RARg:RXRa (NR concentration 270 nM, RXRa partner concentration 90 nM)
Procedure, shortened: as §1

[13] = test system: RARg homodimer (NR concentration 270 nM)
Procedure, shortened: as §1

[14] = test system: RXRa DBDmut IVT, anti-RXR (DBD mutation: RXRa K156A/R161A, NR concentration 90 nM)
Procedure, shortened: as §1

[15] = test system: RXRa homodimer (NR concentration 180 nM)
Procedure, shortened: as §1

[16] = test system: THRa:RXRa (NR concentration 90 nM, RXRa partner concentration 90 nM)
Procedure, shortened: as §1

[17] = test system: THRa homodimer (NR concentration 90 nM)
Procedure, shortened: as §1

[18] = test system: VDR homodimer (NR concentration 270 nM)
Procedure, shortened: as §1

Sequence | PBM binding z-score [1] | PBM binding z-score [2] | PBM binding z-score [3] | PBM binding z-score [4] | PBM binding z-score [5] | PBM binding z-score [6] | PBM binding z-score [7] | PBM binding z-score [8] | PBM binding z-score [9] | PBM binding z-score [10] | PBM binding z-score [11] | PBM binding z-score [12] | PBM binding z-score [13] | PBM binding z-score [14] | PBM binding z-score [15] | PBM binding z-score [16] | PBM binding z-score [17] | PBM binding z-score [18]
CATACAGGGTCAGCTAGGCCAGAATAGGGACGGC | 0.915 | 2.41 | 0.965 | 0.203 | 0.999 | 2.22 | 0.0161 | 2.91 | 0.818 | 4.16 | 3.37 | 4.33 | 4.34 | 1.53 | 4.26 | 3.04 | 1.13 | 0.805
ACCTCTAGGTAAAAGTTCAGTGAATCCCGAGGAT | 2.11 | 3.3 | 0.37 | 0.231 | 0.975 | 1.54 | 1.16 | 1.11 | 0.0645 | 2.08 | 2.22 | 1.17 | 1.56 | 0.969 | 1.22 | 0.914 | -0.324 | 1.21
ACTATTAGTTGAGACGAGAGCAACCGATAGGTTG | -0.112 | -0.0541 | 0.442 | 0.157 | 0.139 | -0.467 | -0.273 | -0.313 | 0.747 | -0.263 | -0.441 | 0.044 | 0.359 | -0.00279 | 0.11 | -0.0893 | -0.555 | -0.215
ATCGTAAGGTCGACGAGGTGAGTATACACCGTTT | 0.226 | 1.61 | 0.856 | 0.0648 | 0.926 | 2.17 | 0.476 | 2.39 | 0.139 | 3.08 | 2.31 | 3.18 | 3.23 | 1.37 | 3.01 | 3.89 | 2.39 | 1.63
AGAACGAGGGCAATGAGTTGATAGCTCGGGTGGC | 3.68 | 2.41 | 0.337 | -0.763 | -0.195 | 1.36 | 5.33 | 0.0914 | -0.796 | 2.08 | 0.713 | 0.827 | 1.26 | 1.77 | 0.484 | 0.779 | -0.312 | 2.69
GCATATAGGTAATACAAGGTGAAAGCCCGATTGT | 4.04 | 3.27 | 1.21 | 0.358 | 0.757 | 0.437 | -0.12 | 0.973 | 0.0827 | 0.234 | 0.51 | 0.492 | 0.56 | 0.379 | 0.681 | 4.09 | 0.763 | -0.285
ATTTGTAGGTTAAGGGTCATTCAGGTTGGTTCGC | 6.4 | 7.15 | 4.62 | 2.85 | 7.55 | 5.87 | 3.82 | 6.91 | 4.5 | 3.9 | 3.97 | 5.34 | 4.15 | 2.49 | 6.91 | 3.76 | 2.55 | 5.33
CAAACTAGGTCACCGGAAGGGCAAAGTCCGCATG | 8.45 | 8.73 | 1.66 | 1.37 | 1.44 | 3.29 | 0.241 | 3.92 | 0.698 | 4.47 | 4.57 | 6.48 | 5.56 | 1.21 | 3.68 | 3.42 | 1.7 | 1.33
